Rows were chosen to be rich in hits. Some 2.6% of all compounds tested hit in one or more screens of this group.
PRMT1 inh: inhibitors of human PRMT1 | Q99873 | recombinant PRMT1, activity-based probe fluorescence polarization | inhibition, % at 2.79 µM | 1.3% of 370,000 active | AID 652257;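 active = inhibition above about 21% made by adding two undisclosed values, limit read from the data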
Target sequence (Q99873 whole entry, looked up): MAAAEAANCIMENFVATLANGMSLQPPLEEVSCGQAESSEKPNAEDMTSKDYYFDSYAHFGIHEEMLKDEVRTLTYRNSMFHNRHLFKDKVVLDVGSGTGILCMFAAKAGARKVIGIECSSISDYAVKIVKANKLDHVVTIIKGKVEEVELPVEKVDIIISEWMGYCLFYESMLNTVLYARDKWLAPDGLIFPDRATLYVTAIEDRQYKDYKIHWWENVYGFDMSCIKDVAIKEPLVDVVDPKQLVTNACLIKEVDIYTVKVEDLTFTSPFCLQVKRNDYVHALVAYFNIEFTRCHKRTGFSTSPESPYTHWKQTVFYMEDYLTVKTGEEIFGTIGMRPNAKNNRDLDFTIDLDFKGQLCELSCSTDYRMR
TLR4 MyD88 comp: blocks binding of human TLR4 to MyD88; HeLa CL3-4 TLR4/MyD88 BLA complementation, FRET ratio; inhibition, % at 8.4 µM; AID 861; O00206+Q99836; 0.18% of 200,000 active; in the data active = inhibition above about 25%;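 note: 0% = vehicle and 100% = reference inhibitor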
Exocytosis inh: lytic granule exocytosis inhibition; TALL-104 LAMP-1 surface exposure, flow cytometry; cells stimulated with thapsigargin and PMA; inhibition, % at 10 µM; 0.66% of 360,000 active;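 active = inhibition above about 55%, limit read from the data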
NOD2 RIPK2 PPI: blocks binding of human NOD2 to RIPK2; inhibition, % at 4.98 µM; CHO BLA complementation NOD2-RIPK2, CCF4 ratio; O43353; 0.38% of 360,000 active; in the data active = inhibition above about 21%;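 note: 0% = vehicle only and 100% = reference blocker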
TLR9-MyD88 block: blocks human TLR9 binding to MyD88. CHO BLA complementation TLR9-MyD88, CCF4 FRET ratio. inhibition, % at 4.98 µM. 0.21% of 340,000 active. AID 504734;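 active = inhibition above the mean over all tested compounds plus 3 SD, cut at about 21% in these data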;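 note: 0% = DMSO only wells and 100% = clavulanate BLA inhibitor control wells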
ABHD5 PLIN5 PPI: inhibitors of human ABHD5-perilipin-5 interaction | AID 602281 | 0.78% of 360,000 active | Split G. princeps luciferase complementation, luminescence, 4 h | inhibition, % at 4 µM;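 active = inhibition above the mean inhibition across every tested compound plus 3 SD, cut at about 22% in these data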;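 note: 0% = DMSO only wells and the 100% control is not disclosed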
ABHD5-PLIN5 conf: ABHD5-PLIN5 interaction inhibition, confirmed; biochemical ABHD5-PLIN5 interaction, luminescence; shares compounds with ABHD5 PLIN5 PPI; inhibition, % at 4 µM; AID 651612; 67% of 2,200 active; in the data active = inhibition above about 23%;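 note: 0% = DMSO vehicle wells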
HNF4 split-luc: counter-screen for ABHD5-PLIN5 inhibitors: HNF4 split-luciferase; shares compounds with ABHD5 PLIN5 PPI; HNF4 dimerization, luminescence, biochemical; inhibition, % at 4 µM; 77% of 2,200 active; AID 651674;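 active = mean inhibition across replicate wells exceeding the computed hit threshold, cut at about 13% in these data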;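 note: light from luciferase halves that rejoin when HNF4 fusion proteins dimerize; 0% = DMSO only wells and the 100% control is not given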
* = called active by the depositor; x = not tested or not shown; ! = not confirmed by another sample.

SMILES	PRMT1 inh	TLR4 MyD88 comp	Exocytosis inh	NOD2 RIPK2 PPI	TLR9-MyD88 block	ABHD5 PLIN5 PPI	ABHD5-PLIN5 conf	HNF4 split-luc
CSC[C@H]1CN(Cc2ccccc2)C(=O)[C@@H]1CC(=O)Nc1ccc(Br)cc1	-5	x	36	-1	-8	-2	x	x
NC(=NCCCCCCN=C(N)/N=C(\N)Nc1ccc(Cl)cc1)/N=C(\N)Nc1ccc(Cl)cc1	-8	x	1	10	4	34*!	26*	2
Cc1cccc(C)c1NC(=O)C(c1ccccc1F)n1c(=O)c(-c2ccco2)nc2ccccc21 (configuration not stated)	17	x	-2	3	x	86*	76*	28*
O=C(CCN1CCC(c2ccccc2)C1)c1ccccc1 (configuration not stated)	x	8	-1	1	7	-5	x	x
CN(N=Cc1ccc2c(c1)OCO2)C(=O)c1ccccc1N	2	x	x	x	x	x	x	x
CSc1ccc(Cl)c(C(=O)OCC(=O)NCc2ccco2)c1	10	3	4	-11	-2	34*	17	18*
CCC(=O)Nc1ccc(/C=C(\C(C)=O)C(=O)c2ccccc2)cc1	0	x	20	9	-6	28*	44*	51*
CC(C)N=C(N)N=C(N)Nc1ccc(Cl)cc1	-6	x	-1	2	-12	4	x	x
O=C(COc1ccccc1Cl)Nc1ccc(N2CCCC2)cc1	-3	x	4	-2	6	26*	45*	7
Cc1ccc2cc(CN(CCN3CCOCC3)Cc3nnnn3Cc3ccco3)c(=O)[nH]c2c1C	10	5	0	-8	-7	14	x	x
COc1ccc(CN2CCNC(=O)C2CC(=O)N(C)C2CCOCC2)cc1OC (configuration not stated)	-5	x	-2	-13	-1	-10	x	x
COc1cccc(N2[C@@H](CC(C)=O)c3ccc(/C=C/C(C)=O)cc3S2(=O)=O)c1	3	x	3	2	-1	32*	65*	57*
COC(=O)c1cc(=O)n(Cc2ccco2)c(=Nc2ccc(F)cc2)s1	x	-4	-2	1	-6	31*	65*	44*
Cc1ccc2nc(CN(C)C(=O)[C@H]3O[C@@H](n4cnc(C(N)=O)n4)[C@H](O)[C@@H]3O)[nH]c2c1	-2	x	x	x	x	x	x	x
CC1=C(C)CS(=O)N(c2ccc(S(N)(=O)=O)cc2)C1 (configuration not stated)	10	-3	15	4	0	34*	66*	89*
Cc1ccc(S(=O)(=O)N2CCCc3nc(-c4ccc(F)cc4)ccc32)cc1	-4	x	x	x	x	x	x	x
CC(=O)/C=C/c1ccc2ccccc2n1	7	8	11	14	-1	85*	84*	91*
O=C(/C=C/c1ccc(F)cc1)c1ccccc1Br	-1	0	4	3	7	56*	96*	88*
N#C/C(=C\c1ccco1)C(=O)NCc1ccccc1	x	16	4	0	5	2	x	x
COC(=O)[C@@]12CCCCC=C1N(CCc1ccc(Cl)cc1)C(=O)[C@H]2CC(=O)NCCc1ccccc1OC	2	x	x	x	x	x	x	x
CN(C)c1ccc(N=Nc2nc3ccccc3n2C)cc1	0	x	7	-3	1	34*	26*	46*
COc1ccc(C(=O)/C=C/c2ccccc2)c(O)c1	-6	4	-1	-6	6	30*	66*	47*
COc1ccc(OC)c(C(=O)/C=C/c2cccnc2)c1	-1	x	-3	2	5	39*	61*	63*
O=C(CCN1CCOCC1)c1ccc(Cl)cc1	0	-3	35	4	3	1	x	x
Cc1ccc(C(C)C)c(OCC(=O)NC(=S)Nc2ccccc2N2CCOCC2)c1	4	x	14	3	-5	1	x	x
SMILES	PRMT1 inh	TLR4 MyD88 comp	Exocytosis inh	NOD2 RIPK2 PPI	TLR9-MyD88 block	ABHD5 PLIN5 PPI	ABHD5-PLIN5 conf	HNF4 split-luc
O=c1[nH]c(Sc2ccc([N+](=O)[O-])cc2[N+](=O)[O-])nc2ccccc12	23*	x	90*	16	8	41*	41*	33*
COc1ccc(CCN2CC(C(=O)Nc3nccs3)CC2=O)cc1OC (configuration not stated)	-3	x	8	2	-7	0	x	x
CCOC(=O)c1cc2c(=O)n3ccccc3nc2n(C(C)C)c1=NC(=O)c1ccco1	1	8	-7	-29	-12	41*	14	24*
C[C@H](CO)N1C[C@H](C)[C@@H](CN(C)Cc2ccc(Cl)c(Cl)c2)Oc2c(NC(=O)Cc3ccccc3)cccc2C1=O	2	x	22	-6	5	26*	5	0
COc1cccc(NC(=S)NC(=O)/C=C/c2ccco2)c1	14	x	-1	1	-7	8	x	x
CC1(C)CC(=O)C=C(NC2=CC3OC(c4ccccc4)OCC3OC2=O)C1 (configuration not stated)	10	4	37	20	2	63*	85*	94*
COc1ccccc1N=CC=C1OC(C)(C)C(C)(C)O1	-1	2	0	3	7	37*	-5	10
Cn1c(NCCN(CCO)CCCc2ccc([N+](=O)[O-])cc2)cc(=O)n(C)c1=O	20	x	-2	-5	-2	30*	2	2
COc1ccc(CN2CCN(C(=O)c3cccnc3)CC2)cc1Br	-2	-5	-13	-6	10	1	x	x
COC(=O)[C@@]1(Cc2ccc(F)cc2)[C@H]2c3cc(C(=O)N4CCCC4)n(Cc4ccc(C)c(F)c4F)c3C[C@H]2CN1C(=O)c1ccccc1	-5	x	5	-14	x	2	x	x
C=CCSc1nc2ccccc2n1C(=O)/C=C/c1cc(OC)c(OC)c(OC)c1	2	-16	9	2	1	43*	88*	72*
COc1ccccc1C(=O)N1CCN(C(=O)[C@H]2O[C@@H](n3cnc(C(N)=O)n3)[C@H](O)[C@@H]2O)CC1	-7	x	x	x	x	x	x	x
COc1ccc(CC(=O)Nc2nccs2)cc1OC	1	-8	-4	-7	1	5	x	x
Cc1nn(C(=O)c2ccco2)c(C)c1Sc1ccc(Cl)cc1	2	6	0	-13	-4	-2	x	x
O=C(NS(=O)(=O)c1cccc(F)c1)[C@H]1O[C@@H](n2ccc(=O)[nH]c2=O)[C@H](O)[C@@H]1O	0	x	x	x	x	x	x	x
Cc1sc2nc3c4ccccc4c(NCc4ccco4)nn3c(=O)c2c1C	0	0	0	-5	-4	32*	46*	63*
COc1ccc(C2CC(=O)C(c3ccc(Cl)cc3)=CN2Cc2ccccc2)cc1 (configuration not stated)	1	x	x	x	x	x	x	x

Screening data as filed in PubChem.
